# Pf Dd2 growth: Plasmodium falciparum Dd2 growth inhibition; P. falciparum Dd2 growth, SYBR Green, 72 h; Potency, µM (series often up to 28.9 µM), without a hit: top-dose activity, negative = inhibition, actives largely listed as inhibitors; 4.3% of 120,000 active; AID 1347417; active = well fitted inhibition curve with a large enough effect;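 also: plate controls were DMSO vehicle for no effect and reference drug for full effect; nearly all actives have a fitted effect of over 65% in size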
#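 Infected erythrocytes (Dd2, 0.3% parasitemia, 2.5% hematocrit final) are added to compound in RPMI-1640/Albumax II medium, grown 72 h at 37C in low oxygen, then lysed with saponin/Triton-X containing SYBR Green and read by fluorescence.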
# Active calls of the source: *; i = inactive; [ ] = remark or other dose. This excerpt belongs to a sample that is enriched for hits. Potency is read from the fitted curve at half-maximal effect.
SMILES,Pf Dd2 growth
O=C(C1CCOCC1)N1CCC(Oc2ccccc2-c2nc(-c3ccccc3)no2)C1 (stereo unspecified),i
O=C(CN1CCN(c2ncccn2)[C@@H]2CS(=O)(=O)C[C@@H]21)NCc1ccco1,1.1%
COc1ccccc1-c1cc2c(ccn2Cc2ccncc2)c(N2CCOCC2)n1,-2.8%[44.1 µM]
O=C(Nc1ccc2oc(-c3ccccc3)nc2c1)c1ccc2ccccc2c1,17.6%
O=C(O)COc1ccc(-c2nccc3c2C(=O)N(Cc2cccc(C(F)(F)F)c2)CC(COc2ccc(OC(F)(F)F)cc2)O3)cc1 (stereo unspecified),i
COc1cc2c(cc1NS(C)(=O)=O)C(c1cccc3nsnc13)CC(=O)N2 (stereo unspecified),-2.5%
COCCN1C(=O)[C@H]2CN(Cc3ccccc3OC(F)(F)F)C[C@H]2C1=O,49.8%
Cc1nc(-c2ccc(N(C)C)cc2)cc([C@H]2CN3CC[C@H]2C[C@@H]3COC(=O)Nc2ccc(C(C)C)cc2)n1,3.98µM*
O=C(c1ccc2ccccc2n1)N1CCN(C(=O)c2nnn3c2COC(c2ccccc2)C3)CC1 (stereo unspecified),6.31µM*
CC(=O)Nc1ccc(CN2CCC3(CC2)C(=O)Nc2ccccc23)cc1,-13.6%
CN1CCN(C[C@H]2CN3CC[C@H]2C[C@@H]3CNC(=O)Nc2ccccc2)CC1,21.4%[44.1 µM]
C=CCN(C)C[C@H]1CN2CC[C@H]1C[C@@H]2CNC(=O)Nc1ccccc1,-16.6%[44.1 µM]
O=C(Nc1nccs1)c1ccc2c(c1)OCCN(CCC(F)(F)F)C2,-7.4%[44.1 µM]
CCOCc1nc(C2CCCN(C(=O)c3ccc(OC)cc3OC)C2)no1 (stereo unspecified),i
COc1ccc(C2Cn3cnc(C(=O)N4CCC(C(=O)Nc5cccc(F)c5)CC4)c3CO2)cc1 (stereo unspecified),-25.5%
O=C(NCCc1ccccc1)c1ccc2c(c1)N(Cc1ccccc1F)C(=O)c1ccccc1S2=O (stereo unspecified),i
CCN1C(=O)CCN(S(=O)(=O)CC)CC12CCOCC2,7.1%
O=C(NCc1ccc(F)cc1)c1ccc2c(c1)N(Cc1ccc(F)cc1Cl)C(=O)CS2,i
O=C(Nc1ccc2cn[nH]c2c1)c1ccc2c(c1)OCCN(c1ccccc1)C2,11.2µM*
CNC(=O)N1CCC(c2nc(CCOc3ccc(F)cc3)no2)C1 (stereo unspecified),-18.4%
CC1CCC2(CC1)NC(=O)N(CC(=O)Nc1ccc(Br)cc1F)C2=O (stereo unspecified),49.5%
COc1cc(OC)cc(C(=O)Nc2ccc3c(c2)CN(Cc2ccccc2)C(=O)C(C)O3)c1 (stereo unspecified),-5.4%
CC(=O)Nc1cccc(-c2cnc3n[nH]c(-c4ccc5c(c4)OCO5)c3n2)c1,2.51µM*
Cc1nnc2n1CCC(NC(=O)CCc1c[nH]c3ccccc13)CC2 (stereo unspecified),35.8%
COC(=O)CN1C(=O)[C@@H]2C[C@@H](O)CN2C2(CNC2)C1=O,24.9%[44.1 µM]
SMILES,Pf Dd2 growth
Cc1nc(-c2c3n(c(=O)n(CC(=O)Nc4cccc(Cl)c4C)c2=O)CCCC3)no1,-6.0%
O=C(Nc1ccc2oc(-c3cccc(F)c3)nc2c1)c1ccc2ccccc2c1,1µM*
CCN1CCCC2(Cc3ccccc3CN(C(=O)CCC(=O)O)C2)C1 (stereo unspecified),16.6%
Cc1ccc(CN2CCC(CNc3ncnc4onc(-c5ccc(Cl)cc5)c34)CC2)cc1,3.16µM*
O=C(c1ccc2c(c1)N(Cc1ccc(F)cc1Cl)C(=O)c1ccccc1S2)N1CCC2(CC1)OCCO2,i
O=C(Cc1ccsc1)N1CCC(n2cc(-c3nc(-c4ccccc4)no3)nn2)C1 (stereo unspecified),-1.2%
C[S+](=O)([O-])c1ccc(-c2nc(C(=O)NCc3cccnc3)n3ccccc23)cc1,-13.9%
O=C(Cc1ccccc1Cl)Nc1cccc(-c2nnc3n2CCCC3)c1,7.08µM*
COc1ccc(-c2cc(N3CCCC(NC(=O)c4cccs4)C3)n[nH]2)cc1 (stereo unspecified),-16.0%
COc1ccc(Br)cc1CNC(=O)c1ccc2c(c1)N(Cc1ccc(C)cc1)CCS2,-0.7%
Cc1cnc(C(=O)NC2C[C@H]3CC[C@@H](C2)N3C(=O)c2ccc(Br)o2)cn1 (stereo partly specified),i
CNC(=O)N1C[C@@H](CN(C)C)[C@H](NC(=O)CC2CCCC2)C1,17.8%
COc1ccc(N(Cc2cccs2)C(=O)c2ccco2)cc1,10µM*
CCCOc1ccc(C(=O)NCC(c2ccc(OC)cc2)N2CCCCC2)cc1 (stereo unspecified),-24.9%
O=C(O)CCC(=O)N1Cc2ccccc2CC2(CCCN(CCc3ccccc3)C2)C1 (stereo unspecified),8.8%
COc1ccc(C2Cn3cnc(C(=O)N4CCC(C(=O)Nc5ccc(C)cc5C)CC4)c3CO2)cc1 (stereo unspecified),-9.4%
COc1ccccc1C(=O)Nc1c(C(=O)Nc2cc(Cl)ccc2C)sc2nc(C)cc(C)c12,1.6%
Cc1cc(Cl)ccc1NC(=O)C1CN(S(C)(=O)=O)CC12CCCCC2 (stereo unspecified),-19.2%
Cc1cc(C)c(CNC(=O)c2cc(-c3ccc(CO)cc3)cc3c2OCCN3C)c(=O)[nH]1,-10.4%[44.1 µM]
Cc1cccc(OCC(=O)NC(C)C(=O)N2CCN(c3ccccn3)CC2)c1 (stereo unspecified),i
C#CCNC(=O)C[C@@H]1c2nc(NC(=O)c3ccc(C(C)(C)C)cc3)sc2C[C@@H]2[C@](C)(CO)[C@H](O)CC[C@]21C,3.98µM*
CCn1cc(S(=O)(=O)N2CCC(Oc3ccc(-c4noc(COC)n4)cc3)C2)cn1 (stereo unspecified),64.3%[5.79 µM]
Cc1cc(C)cc(NC(=O)CN2C(=O)CN=C(c3ccccc3)c3cc(Cl)ccc32)c1,-18.0%
O=C1NCc2ccccc2CC12CCCN(Cc1c(F)cccc1Cl)C2 (stereo unspecified),-19.9%
O=C(c1ccccn1)N1C[C@@H]2OCC(=O)N(CC3CCCCC3)[C@@H]2C1,2.1%[44.1 µM]
SMILES,Pf Dd2 growth
CC(C)(C)OC(=O)N1CCC(c2c(C(=O)NCc3cccs3)cnn2-c2cccc(F)c2)CC1,7.94µM*
CN(CC(=O)N1CCN(Cc2ccccc2)CC(O)C1)C1CCCC1 (stereo unspecified),8.91µM*
COc1ccc(C2=CC(c3ccc(N(C)C)cc3)n3nnnc3N2)cc1 (stereo unspecified),82.8%
Cc1cccc(Nc2ncnc3onc(-c4ccc(Cl)cc4)c23)c1C,-15.7%
CCNC(=O)c1ccc(CN2C(=O)NC3(CCS(=O)(=O)CC3)C2=O)cc1,-5.7%
Cc1cccc(C)c1NC(=O)C1CCCN1S(=O)(=O)c1cccc2nsnc12 (stereo unspecified),i
N#Cc1ccc(CN2CCC3(COC(=O)N3Cc3ccccc3)C2)cc1 (stereo unspecified),-5.1%[44.1 µM]
Cc1cccc(N(C)C(=O)C(Cc2ccccc2)NS(=O)(=O)c2cccc3nsnc23)c1 (stereo unspecified),6.6%
O=C(N[C@@H]1CN(C(=O)c2cccc3[nH]ccc23)CC[C@@H]1CO)C1CC1,-17.0%
CNC(=O)[C@H]1C[C@H](Oc2cccnc2)CN1C(=O)NCc1ccc(C)cc1,-21.7%
CC(=O)N1CC2(CCCN(Cc3cccc(C(N)=O)c3)C2)Cc2ccccc21 (stereo unspecified),-3.7%
COc1ccccc1NC(=O)N1CCC(N(C(=O)C2CC2)C2CCOCC2)CC1,4.47µM*
CC(C)NC(=O)NC[C@H]1C[C@@H]2CCN1C[C@@H]2c1cc(-c2ccc3ccccc3c2)nn1C,6.31µM*
COc1cccc(C2C(C(=O)Nc3ccccc3)=C(C)Nc3nc(-c4ccccc4)nn32)c1 (stereo unspecified),-27.6%
CN1C[C@H](NCc2cccc(Cl)c2)CCC[C@@H](C(=O)NCc2cc(F)cc(F)c2)CC1=O,-23.9%
O=C(NCc1ccccc1)C1=NO[C@@H]2CN(Cc3ccncc3)C[C@H]12,38.4%[44.1 µM]
COc1ccc(OC)c(NC(=O)CC2CCOCC2)c1,38.7%
Cc1cc(C)cc(NC(=O)CN2C(=O)c3ccccc3Sc3ccc(C(=O)N4CCOCC4)cc32)c1,1.6%
CS(=O)(=O)N1CC2(CCCN2Cc2cccc(C(N)=O)c2)Cc2ccccc21 (stereo unspecified),14.1µM*

# Bioassay records (PubChem)
